This is one part of a sample in which hits are shown more often than they occur.
Vaccinia mCherry: vaccinia inhibition (mCherry reporter). Vaccinia virus mCherry reporter infection, fluorescence. Potency, µM (doses to about 36.5 µM), actives largely listed as inhibitors. 310,000 tested, 0.63% active. AID 720579; calls by dose curve; tested in A549 cells; further: nearly all actives have a fitted effect of over 35% in size
LASV entry inh: inhibitors of Lassa virus binding or cell entry; Lassa virus pseudotype entry inhibition, cell reporter; Potency, µM (highest dose often 37.9 µM), hits mostly inhibitors; 300,000 tested, 1.2% active; calls by dose curve; tested in HEK293 cells; further: nearly all actives have a fitted effect of over 50% in size
Shiga toxin inh: blocks Shiga toxin action in Vero cells; Vero cells, Shiga toxin protein synthesis inhibition reporter; inhibition, % at 38.7 µM; 290,000 tested, 9.2% active; in the data active means inhibition mostly above about 28%, no sharp cut-off; inactive means mostly below about 43%
Vaccinia Venus: vaccinia inhibition (Venus reporter); Vaccinia virus Venus reporter expression, fluorescence; 330,000 tested, 0.46% active; Potency, µM (top dose mostly 36.5 µM), actives largely listed as inhibitors; calls by dose curve; tested in A549 cells; further: nearly all actives have a fitted effect of over 30% in size
Cycloheximide cs: counter-screen hit for Shiga toxin inhibitors, cycloheximide; cell reporter, cycloheximide protein synthesis inhibition counterscreen; max response, %; 300,000 tested, 12% active; in the data active means max response mostly above about 13%, no sharp cut-off; inactive means mostly below about 14%; further: read at 38.3 µM for the half of the compounds with a filed dose
MARV entry inh: inhibitors of Marburg virus binding or cell entry; AID 540276; 300,000 tested, 1.8% active; Potency, µM (highest dose often 37.8 µM), actives largely listed as inhibitors; Marburg virus pseudotyped entry inhibition, cell reporter; calls by dose curve; tested in HEK293 cells
Large screens that a line does not name were inactive.

O=C(NCCN1CCOCC1)c1cc(-c2cccs2)on1	Vaccinia mCherry inconclusive, Shiga toxin inh 57, Cycloheximide cs 20
O=C(N/N=C/c1cccc(F)c1)c1c(O)c2c([nH]c1=O)CCCC2	LASV entry inh inconclusive, Shiga toxin inh 36, Cycloheximide cs 26, MARV entry inh inconclusive
O=C(NC1CCCC1)C1CCN(S(=O)(=O)c2ccccc2)CC1	none
CN(C)c1ccnc(Oc2ccc(Cl)cc2)c1C#N	LASV entry inh inconclusive, Shiga toxin inh 127, Cycloheximide cs 69
O=C(Oc1c(CN2CCOCC2)cc(Cl)c2cccnc12)c1ccccc1	Vaccinia mCherry inconclusive, LASV entry inh inconclusive, Vaccinia Venus inconclusive, MARV entry inh inconclusive
Cc1c(-c2nc(-c3ccncc3)no2)cccc1[N+](=O)[O-]	none (no result: Vaccinia mCherry, LASV entry inh, Vaccinia Venus, MARV entry inh)
CC(/C=C/c1ccco1)=N/NC(=O)c1ccccc1Cl	Cycloheximide cs 26, MARV entry inh inconclusive
Cc1ccccc1Oc1ccc(Oc2ccccc2C)nn1	Shiga toxin inh 116, Cycloheximide cs 31
O=C(COc1ccccc1[N+](=O)[O-])Nc1ccc(Br)cc1	Shiga toxin inh 114, Cycloheximide cs 49, MARV entry inh inconclusive
Cc1ccc(-n2nnnc2SCC(=O)NCC2CCCO2)cc1C (stereo not given)	none (no result: Shiga toxin inh, Cycloheximide cs)
N=C1C(c2nc(-c3ccc(Cl)cc3)cs2)=C(O)CN1NC(=O)c1ccc(O)cc1	Cycloheximide cs 23 (no result: Vaccinia mCherry, LASV entry inh, Vaccinia Venus, MARV entry inh)
CC(C)(C)c1ccc(C(=O)NNC(=O)CCc2ccccc2)cc1	none (no result: Shiga toxin inh, Cycloheximide cs)
COc1ccc(OC)c(Nc2ncnc3c2cnn3-c2ccccc2)c1	Cycloheximide cs 21
CCOC(=O)c1c(C)[nH]c(C)c1S(=O)(=O)N1CCC(C(=O)Nc2ccc(C)c(N(C)C)c2)CC1	none (no result: Shiga toxin inh, Cycloheximide cs, MARV entry inh)
COc1ccc(Nc2nc(N)nc(CSC(=S)N3CCN(c4ccccc4)CC3)n2)cc1	LASV entry inh inconclusive, Vaccinia Venus inconclusive, MARV entry inh inconclusive
COc1ccc(CNCC(O)(c2ccccc2)c2ccc(F)cc2)cc1OC (stereo not given)	LASV entry inh inconclusive, MARV entry inh 2.8µM
O=C(NC(=S)Nc1ccccn1)c1ccccc1	Shiga toxin inh 68, Cycloheximide cs 40 (no result: LASV entry inh, MARV entry inh)
CC(C)(C)c1cc([N+](=O)[O-])cc(C(C)(C)C)c1O	LASV entry inh 16µM, MARV entry inh 6.5µM (no result: Vaccinia mCherry, Vaccinia Venus)
COc1ccc(NC(=O)NCCc2ccc(Cl)cc2)cc1OC	none (no result: Vaccinia mCherry, Vaccinia Venus)
COc1ccc(C2/C=C\CN(C(=O)NC34CC5CC(CC(C5)C3)C4)CC(=O)N2Cc2ccc(F)cc2)cc1 (stereo not given)	Vaccinia Venus inconclusive (no result: LASV entry inh, MARV entry inh)
CCOc1ccc(CNC(=O)C(C)n2ncn3cccc3c2=O)cc1 (stereo not given)	none (no result: Shiga toxin inh, Cycloheximide cs)
O=C(NNC(=S)Nc1ccc(Cl)cc1Cl)c1ccncc1	Cycloheximide cs 14.3, MARV entry inh inconclusive
O=C(c1cc(-c2ccc(Br)cc2)on1)N1CCOCC1	LASV entry inh 2.5µM, Shiga toxin inh 59, Cycloheximide cs 21, MARV entry inh inconclusive
Cc1ccc(OCc2nc(C#N)c(NCc3ccco3)o2)cc1	none
O=C(CNC(=O)c1sc2ccccc2c1Cl)NCc1cccc(C(F)(F)F)c1	Vaccinia Venus 16µM, MARV entry inh inconclusive (no result: Shiga toxin inh, Cycloheximide cs)
O=C1CC(C(=O)N2CCCC(c3nc(-c4ccncc4)ncc3-c3ccccc3)C2)C2(CCCCC2)O1 (stereo not given)	none (no result: LASV entry inh, Shiga toxin inh, Cycloheximide cs, MARV entry inh)
Nc1ncnc2c1ncn2[C@@H]1O[C@H](CO)C[C@H]1O	none (no result: LASV entry inh, Shiga toxin inh, Cycloheximide cs, MARV entry inh)
O=C(Nc1cccnc1)OC1CCCCC1	Cycloheximide cs 19
CCCOc1c(OC)cccc1C1CC(=O)Nc2cc3c(cc21)OCCO3 (stereo not given)	Vaccinia mCherry inconclusive, LASV entry inh inconclusive, Vaccinia Venus inconclusive, MARV entry inh inconclusive
COc1cccc(-c2ccc(-c3noc(-c4ccccc4Br)n3)c(OC)n2)c1	none (no result: Shiga toxin inh, Cycloheximide cs)
Cc1ccc(NC(=O)c2cccnc2)cc1C	Cycloheximide cs 19, MARV entry inh inconclusive (no result: Shiga toxin inh)
Cc1cc(C)c(S(=O)(=O)Nc2cccc(-c3cn4ccccc4n3)c2)c(C)c1	LASV entry inh inconclusive (no result: Shiga toxin inh, Cycloheximide cs, MARV entry inh)
COc1ccc(C(=O)NN=C2CCCC2)cc1OC	Vaccinia mCherry inconclusive
Fc1ccccc1NC(=S)NCCc1cccc(Cl)c1	Shiga toxin inh 77.6, Cycloheximide cs 40.3
C/C(=N\NC(=S)NCCc1ccccc1)c1cccs1	Cycloheximide cs 17.2
CN1CC[C@@]2(C)c3cc(O)ccc3N(C)C12 (stereo not given in full)	LASV entry inh 8.2µM, MARV entry inh 7.94µM (no result: Shiga toxin inh, Cycloheximide cs)
Cc1ccc(NCC(=O)N/N=C\c2ccc[nH]2)cc1	Vaccinia mCherry inconclusive, LASV entry inh inconclusive, MARV entry inh 3.2µM
O=Cc1ccc([B-](F)(F)F)s1	none (no result: LASV entry inh, Shiga toxin inh, Cycloheximide cs, MARV entry inh)
Clc1ccccc1C1SCC2Nc3ccccc3CN21 (stereo not given)	Cycloheximide cs 48.8, MARV entry inh inconclusive
Nc1cc(=O)[nH]c(SCC(=O)N2N=C(c3ccc4ccccc4c3)CC2c2ccccc2)n1 (stereo not given)	Vaccinia mCherry inconclusive, LASV entry inh inconclusive, MARV entry inh inconclusive
COc1ccc(C(=O)N/N=C2\CCc3ccccc32)cc1OC	Vaccinia mCherry inconclusive, Cycloheximide cs 30, MARV entry inh inconclusive
O=C(NC(=O)N1CCCc2ccccc21)c1ccccc1	none
CC1(C)Cc2ccccc2-c2nnc(SCC(=O)N3CCN(c4ccccc4)CC3)n21	LASV entry inh inconclusive, MARV entry inh inconclusive (no result: Vaccinia mCherry, Vaccinia Venus)
COc1ccc(C2CC(c3ccc4ccccc4c3)=NN2C(=O)COC(=O)C2CCC(=O)N2)cc1 (stereo not given)	LASV entry inh inconclusive, Shiga toxin inh 126.6, Cycloheximide cs 47.3, MARV entry inh inconclusive
O=C(/C=C/c1c(F)cccc1Cl)c1ccc(F)cc1	Shiga toxin inh 131.9, Cycloheximide cs 34.7 (no result: Vaccinia mCherry)
N#Cc1cccc(-n2c(-c3ccccc3)nnc2-c2ccccc2)c1C#N	Cycloheximide cs 19 (no result: Vaccinia mCherry, Vaccinia Venus)
CC(=O)Nc1ccc2c(c1)CCc1ccccc1-2	Shiga toxin inh 97, Cycloheximide cs 46, MARV entry inh inconclusive

Screening results deposited in PubChem BioAssay by National Center for Advancing Translational Sciences (NCATS).
